Measurements: PubChem BioAssay
Calls of active or inactive are those of the source.

Key:
[1] = A549 cell viability effects, profiling panel, calcein-AM fluorescence, 48 h, basal (AID 1162); settings: higher = more signal
[2] = adipocyte viability effects, profiling panel, cell-based, 3T3-L1 adipocytes, calcein-AM fluorescence, 48 h, basal (AID 1163); settings: 3T3-L1 adipocytes viability, higher = more signal
[3] = HepG2 cell viability effects, profiling panel, calcein-AM fluorescence, 48 h, basal (AID 1164); settings: higher = more signal
[4] = MM1S cell viability effects, profiling panel, calcein-AM fluorescence, 48 h, basal (AID 1165); settings: higher = more signal;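 note: viability of MM1S multiple myeloma cells under basal unstimulated conditions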
[5] = basal RPMI8226 viability, no added stimulus, profiling panel, cell-based, calcein-AM fluorescence, 48 h, PK04 Diversity Set (AID 1166); settings: RPMI8226 myeloma viability, higher = more signal;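 note: cells grown under basal conditions without added stimulus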
[6] = basal HepG2 mitochondrial membrane potential changes, profiling panel, cell-based, JC-1 fluorescence, 24 h, 100 nL compound (AID 1167); settings: higher = more signal
[7] = basal 3T3-L1 adipocyte mitochondrial potential changes, profiling panel, cell-based, JC-1 fluorescence, 3T3-L1 adipocytes, 24 h, 100 nL compound (AID 1168); settings: JC-1 mitochondrial fluorescence, higher = more signal, called active from +8 up or from −8 down
[8] = basal RPMI8226 mitochondrial membrane potential changes, profiling panel, cell-based, JC-1 fluorescence, 24 h, 100 nL compound (AID 1169); settings: RPMI8226 myeloma, JC-1 mitochondrial potential fluorescence, higher = more signal
[9] = basal MM1S mitochondrial membrane potential changes, profiling panel, cell-based, JC-1 fluorescence, 24 h, 100 nL compound (AID 1170); settings: higher = more signal
[10] = A549 lung cancer cell viability effects, profiling panel, resazurin fluorescence, 24 h, PK04 Diversity Set (AID 1171); settings: higher = more signal, called active from +8 up or from −8 down
Note: test concentration not given here.

Compound | z-score [1] | z-score [2] | z-score [3] | z-score [4] | z-score [5] | z-score [6] | z-score [7] | z-score [8] | z-score [9] | z-score [10]
COc1ccc(O[C@H]2C=C[C@@H](c3ccccc3)O[C@@H]2COC(=O)CCC(C)=NOC[C@@H](O)COCc2ccco2)cc1 | 0.944 | 0.651 | 0.599 | -1.89 | 0.107 | -0.918 | 0.0665 (inactive) | -0.313 | -1.12 | 0.402 (inactive)
CC(C)=CCCC(C)=CCON=C1C[C@@H](O)[C@@H](O)[C@@H]2[C@@H]3C(=O)N([C@@H](C)c4ccccc4)C(=O)[C@@H]3CC[C@@H]12 | -0.412 | 0.934 | -0.341 | 0.176 | -0.249 | -0.781 | -0.598 (inactive) | 0.0813 | 0.114 | -0.21 (inactive)
COc1ccc(COC(=O)NN=C2C[C@@H](O)[C@@H](O)[C@@H]3[C@@H]4C(=O)N(C(C)(C)C)C(=O)[C@@H]4CC[C@@H]23)cc1 | 0.901 | 0.514 | -0.777 | 0.569 | -0.448 | -1.08 | -1.14 (inactive) | -0.379 | 0.34 | 0.259 (inactive)
O=C1C2=CC[C@H]3C(=O)N(Cc4ccccc4)C(=O)[C@H]3[C@H]2[C@H](O)[C@@H]2O[C@H]12 | -0.77 | -0.238 | -4.47 | -3.28 | -3.83 | -2.12 | 1.02 (inactive) | -1.05 | -2.91 | 0.152 (inactive)
CC(CCC(=O)OC[C@H]1O[C@H](C#Cc2ccccc2)C=C[C@@H]1Oc1ccc(C)cc1)=NO[C@@H](C)c1cc(-c2c(C)cc(C)cc2C)no1 | -0.355 | 0.777 | -0.338 | -0.0941 | -2.61 | 1.78 | -0.495 (inactive) | 0.621 | 0.114 | -0.366 (inactive)
OC[C@H]1O[C@H](C#Cc2ccccc2)C=C[C@@H]1O | -0.259 | 0.0466 | 0.457 | -3.41 | -1.26 | 0.552 | -0.397 (inactive) | 0.607 | -0.673 | -0.852 (inactive)
CCOC(=O)[C@H](Cc1ccccc1)NC(=O)CCC1CC(OC(=O)NCCc2ccc(F)cc2)CC2(CCCC(COC(=O)NCCOc3ccccc3)O2)O1 (stereo not given in full) | 0.613 | -0.156 | 0.141 | -0.565 | -1.25 | 1.71 | 0.508 (inactive) | -0.218 | -0.123 | 0.264 (inactive)
COc1ccc(O[C@H]2C=C[C@@H](C#Cc3ccccc3)O[C@@H]2CO)cc1 | -0.167 | 0.956 | -1.03 | -3.57 | -3.67 | -1.19 | -0.252 (inactive) | -0.891 | -1.46 | 0.447 (inactive)
CO[C@H]1C[C@@H]2C[C@H](O)CC(CC(=O)O[C@@H](C=CCC(C)C)C[C@@H]3CC[C@H](C)[C@@H](C1)O3)O2 | 0.366 | 0.128 | 0.341 | 0.283 | 0.624 | -0.427 | -0.975 (inactive) | 0.392 | -0.49 | -0.0031 (inactive)
CCN1C(=O)[C@H]2[C@H]3[C@H](O)[C@H](O)CC(=NOCC=C(C)CCC=C(C)C)[C@@H]3CC[C@H]2C1=O | -0.0234 | 0.28 | -0.196 | -0.701 | 0.203 | -0.731 | -1.56 (inactive) | -0.321 | 0.355 | 0.298 (inactive)
CC(C)=CCCC(C)=CCON=C1C[C@@H](O)[C@@H](O)[C@@H]2[C@@H]3C(=O)N(C4CCCCC4)C(=O)[C@@H]3CC[C@H]12 | -0.529 | -0.735 | -0.0977 | -2.9 | -0.201 | -1.47 | -0.444 (inactive) | -0.467 | -1.4 | -0.587 (inactive)
CC(=O)OC[C@H]1O[C@H](CC=NO[C@H](C)c2cn([C@@H]3COC[C@H]3O)nn2)C=C[C@@H]1OC(C)=O | 0.674 | 0.062 | 0.631 | 0.621 | 0.479 | 0.00468 | 1.13 (inactive) | 0.418 | -0.466 | -0.145 (inactive)
CCOC(=O)[C@H](Cc1ccccc1)NC(=O)CCC1CC(OC(=O)NCc2ccc3c(c2)OCO3)CC2(CCCC(COC(=O)NCCOc3ccccc3)O2)O1 (stereo not given in full) | -0.794 | -0.317 | 0.184 | 0.322 | 0.0039 | 2.45 | 0.808 (inactive) | -0.0508 | -1.17 | 0.198 (inactive)
COc1ccc(O[C@H]2C=C[C@@H](c3ccccc3)O[C@@H]2CO)cc1 | 0.109 | 0.0705 | -0.27 | -0.307 | -0.0698 | 0.194 | -0.637 (inactive) | 0.362 | -0.42 | -0.521 (inactive)
COC(=O)[C@@H]1CC[C@H](C)[C@@H](c2ccc(C)cc2)N1C(=O)c1ccc(C=NOC[C@H]2O[C@H](c3ccccc3)C=C[C@@H]2Oc2ccc(OC)cc2)cc1 | -0.798 | -0.36 | -0.195 | 0.248 | -0.537 | 2.64 | -2.02 (inactive) | 0.833 | 0.0359 | 0.307 (inactive)
CC(C)CON=C1C[C@@H](O)[C@@H](O)[C@@H]2[C@@H]3C(=O)N(c4ccc(F)cc4F)C(=O)[C@@H]3CC[C@@H]12 | -0.793 | 0.44 | -0.464 | -0.102 | -0.587 | 1.31 | -0.4 (inactive) | -0.648 | -0.425 | 0.491 (inactive)
COCC#Cc1ccc([C@@H]2N[C@H](C(=O)O)CC[C@H]2C)cc1 | 0.681 | -0.269 | 0.654 | 0.391 | 1.14 | 0.816 | 0.727 (inactive) | -0.859 | 0.839 | -0.488 (inactive)
O=C1CCCC=C1C(O)c1ccc([N+](=O)[O-])cc1 (stereo not given) | -0.419 | -0.388 | -0.0678 | -0.629 | 0.372 | -0.614 | -0.0489 (inactive) | 0.566 | 0.502 | -0.258 (inactive)
CC(C)CON=C1C[C@@H](O)[C@@H](O)[C@@H]2[C@@H]3C(=O)N(Cc4ccc5c(c4)OCO5)C(=O)[C@@H]3CC[C@@H]12 | 0.606 | -0.724 | -0.211 | 0.828 | -0.51 | 0.367 | 0.115 (inactive) | 0.492 | -1.49 | 0.471 (inactive)
CCOC(=O)[C@H](Cc1ccccc1)NC(=O)CCC1CC(OC(=O)NCCc2ccc(F)cc2)CC2(CCCC(COC(=O)NCCC(C)C)O2)O1 (stereo not given in full) | 1.28 | -0.567 | 0.368 | 0.243 | -0.364 | 0.362 | 0.232 (inactive) | -0.353 | -0.941 | 1.87 (inactive)
COC(=O)[C@H](C)NC(=O)CCC1CC(OC(=O)NCCc2ccc(F)cc2)CC2(CCCC(COC(=O)NCC3CCCCC3)O2)O1 (stereo not given in full) | -0.111 | 0.851 | -1.36 | -0.574 | -1.85 | -0.717 | 0.497 (inactive) | 0.785 | -0.771 | 0.541 (inactive)
CC(=O)OC[C@H]1O[C@H](C#CCC2CCCCC2)C=C[C@@H]1OC(C)=O | 0.422 | -0.654 | 0.503 | -3.48 | -3.35 | -1.1 | -0.185 (inactive) | -0.605 | -1.99 | -0.389 (inactive)
O=C1[C@H]2[C@H]3[C@H](O)[C@H](O)CC(=NO[C@@H]4O[C@H](CO)[C@@H](O)[C@H](O)[C@H]4O)[C@@H]3CC[C@H]2C(=O)N1C1CCCCC1 | 0.646 | -0.235 | 0.521 | 0.547 | 0.776 | 1.09 | -0.229 (inactive) | 0.169 | -1.25 | -0.934 (inactive)
CCOC(=O)[C@H](Cc1ccccc1)NC(=O)CCC1CC(OC(=O)NCc2cccc3ccccc23)CC2(CCCC(COC(=O)NCC3CCCCC3)O2)O1 (stereo not given in full) | 0.391 | 0.146 | -0.574 | -0.0497 | -0.68 | -0.00703 | -0.00973 (inactive) | -0.198 | -0.296 | 0.684 (inactive)
COc1ccc(O[C@H]2C=C[C@@H](c3ccccc3)O[C@@H]2CON=C(C)CCN2CCCc3nc(C)c(C)cc32)cc1 | 0.0505 | -0.351 | -0.491 | -2.13 | -2.37 | 2.98 | -0.853 (inactive) | 0.414 | -0.294 | 0.154 (inactive)
